Experiment in all cases: yeast three-hybrid, YBZ-1, SC-Leu-His + 0.5 mM 3-AT, 4 days
What all share (conditions): tags: N-Gal4 AD-HA kept; label: inside an RPR1-promoter hybrid RNA with tandem MS2 sites; ssRNA

In one assay the target is T1, PUM1 PUF domain R6-TFE (Homo sapiens, UniProt Q14671 828-1176, N1043T;Y1044F;Q1047E).
T1 sequence: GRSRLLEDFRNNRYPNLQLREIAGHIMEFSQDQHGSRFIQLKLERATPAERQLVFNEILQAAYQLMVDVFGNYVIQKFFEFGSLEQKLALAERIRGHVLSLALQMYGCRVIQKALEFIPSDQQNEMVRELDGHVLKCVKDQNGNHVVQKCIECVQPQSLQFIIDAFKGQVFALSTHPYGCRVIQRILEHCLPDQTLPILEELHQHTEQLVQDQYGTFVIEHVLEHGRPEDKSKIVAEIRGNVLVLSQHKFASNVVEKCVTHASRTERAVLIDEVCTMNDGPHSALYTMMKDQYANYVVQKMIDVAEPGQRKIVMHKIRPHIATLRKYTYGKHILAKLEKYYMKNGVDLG
The method in brief: (§1)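 Repeat regions from input (SC-Leu) and selection (SC-Leu-His + 0.5 mM 3-AT) plates were PCR-amplified and Illumina-sequenced after four days of growth. The cells were strain YBZ-1 with a LexA–MS2 coat fusion and a HIS3 reporter, co-expressing Pumilio-1 PUF domain libraries and matching RNA elements from a centromeric plasmid. The interaction score is the log change in variant frequency from input to selection, taken in log2 with a pseudocount of 1 for absent variants.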

For a further assay, the target named is PUM1 PUF domain R1-KLV (Homo sapiens, UniProt Q14671 828-1176, S863K;R864L;Q867V). A digest of the protocol:
as §1

A further assay deals with T2, PUM1 PUF domain R6-RFS (Homo sapiens, UniProt Q14671 828-1176, N1043R;Y1044F;Q1047S).
T2 sequence: T1 sequence with T216R, E220S
A digest of the protocol: as §1

The target of the next assay is PUM1 PUF domain R8-VRR (Homo sapiens, UniProt Q14671 828-1176, N1122V;Y1123R;Q1126R). The method in brief:
as §1

The next assay has as its target PUM1 PUF domain R4-DFS (Homo sapiens, UniProt Q14671 828-1176, N971D;H972F;Q975S). The method in brief: as §1
A further assay addresses PUM1 PUF domain R8-SWQ (Homo sapiens, UniProt Q14671 828-1176, N1122S;Y1123W). The method in brief: as §1
The target of another assay is PUM1 PUF domain R4-DYM (Homo sapiens, UniProt Q14671 828-1176, N971D;H972Y;Q975M). The method in brief: as §1
The target in a further assay is PUM1 PUF domain R3-SRN (Homo sapiens, UniProt Q14671 828-1176, C935S;Q939N). A digest of the protocol:
as §1

For the next assay, the target named is PUM1 PUF domain R5-LWS (Homo sapiens, UniProt Q14671 828-1176, C1007L;R1008W;Q1011S). A digest of the protocol:
as §1

For another assay, the target named is PUM1 PUF domain R5-SRR (Homo sapiens, UniProt Q14671 828-1176, C1007S;Q1011R). A digest of the protocol: as §1

The values below come from paper PMC8384837, “Expanding the binding specificity for RNA recognition by a PUF domain”.

Where a chain is given by its changes, count along the chain named.

Sequence of PUM1 PUF domain R5-LWS (Q14671 828-1176 C1007L/R1008W/Q1011S): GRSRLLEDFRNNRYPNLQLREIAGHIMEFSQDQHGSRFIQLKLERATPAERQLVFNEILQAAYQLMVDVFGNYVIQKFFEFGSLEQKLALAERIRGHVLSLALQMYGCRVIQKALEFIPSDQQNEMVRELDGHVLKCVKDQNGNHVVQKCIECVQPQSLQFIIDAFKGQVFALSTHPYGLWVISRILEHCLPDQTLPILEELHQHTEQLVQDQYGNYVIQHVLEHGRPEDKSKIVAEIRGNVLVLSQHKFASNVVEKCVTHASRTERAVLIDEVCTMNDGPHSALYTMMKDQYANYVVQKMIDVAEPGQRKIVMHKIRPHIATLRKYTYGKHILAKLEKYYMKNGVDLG

Turning to “GGCUAGAACUAGUGGAUCCCCCGGCGCCCGGCGGCUCGAGCCCGGGUAAGUGGAAAUAGUCUGCAUGCCGCCGGGCGCCAUGCCUGCAGGUCGACUCUAGAAAACAUG”, the binding signal in the assay with PUM1 PUF domain R6-TFE is 3.07 log2 enrichment (interaction score). On to “GGCUAGAACUAGUGGAUCCCCCGGCGCCCGGCGGCUCGAGCCCGGGUAAGUGUAAAUGGUCUGCAUGCCGCCGGGCGCCAUGCCUGCAGGUCGACUCUAGAAAACAUG”, for which, in the assay with PUM1 PUF domain R1-KLV, the binding signal was 3.18 log2 enrichment (interaction score). With “GGCUAGAACUAGUGGAUCCCCCGGCGCCCGGCGGCUCGAGCCCGGGUAAGUGUAAAUAGUCUGCAUGCCGCCGGGCGCCAUGCCUGCAGGUCGACUCUAGAAAACAUG”, the binding signal with PUM1 PUF domain R6-RFS was 4.37 log2 enrichment (interaction score); in the assay with PUM1 PUF domain R8-VRR it was 1.71 log2 enrichment (interaction score); with PUM1 PUF domain R4-DFS it was 6.43 log2 enrichment (interaction score); with PUM1 PUF domain R8-SWQ, 4.66 log2 enrichment (interaction score); in the assay with PUM1 PUF domain R4-DYM it was 4.83 log2 enrichment (interaction score); in the assay with PUM1 PUF domain R3-SRN it was 4.26 log2 enrichment (interaction score). In addition, the binding signal with PUM1 PUF domain R5-LWS is 2.04 log2 enrichment (interaction score). In the case of “GGCUAGAACUAGUGGAUCCCCCGGCGCCCGGCGGCUCGAGCCCGGGUAAGUGUCAAUAGUCUGCAUGCCGCCGGGCGCCAUGCCUGCAGGUCGACUCUAGAAAACAUG”, the results for the binding signal with PUM1 PUF domain R5-SRR and in the assay with PUM1 PUF domain R5-LWS were 4.23 log2 enrichment (interaction score) and 2.81 log2 enrichment (interaction score), respectively.

Turning to “GGCUAGAACUAGUGGAUCCCCCGGCGCCCGGCGGCUCGAGCCCGGGUAAGCGUAAAUAGUCUGCAUGCCGCCGGGCGCCAUGCCUGCAGGUCGACUCUAGAAAACAUG”, the binding signal with PUM1 PUF domain R8-VRR is 2.81 log2 enrichment (interaction score). On to “GGCUAGAACUAGUGGAUCCCCCGGCGCCCGGCGGCUCGAGCCCGGGUAAGUGUGAAUAGUCUGCAUGCCGCCGGGCGCCAUGCCUGCAGGUCGACUCUAGAAAACAUG”, for which the binding signal with PUM1 PUF domain R5-LWS is 1.62 log2 enrichment (interaction score).

Regarding “GGCUAGAACUAGUGGAUCCCCCGGCGCCCGGCGGCUCGAGCCCGGGUAAGUGUAAGUAGUCUGCAUGCCGCCGGGCGCCAUGCCUGCAGGUCGACUCUAGAAAACAUG”, the binding signal in the assay with PUM1 PUF domain R3-SRN is 1.88 log2 enrichment (interaction score). Turning to “GGCUAGAACUAGUGGAUCCCCCGGCGCCCGGCGGCUCGAGCCCGGGUAAGUGUACAUAGUCUGCAUGCCGCCGGGCGCCAUGCCUGCAGGUCGACUCUAGAAAACAUG”, the binding signal with PUM1 PUF domain R4-DYM was 5.08 log2 enrichment (interaction score).
